Assay results published in PubChem BioAssay AID504652 (National Center for Advancing Translational Sciences (NCATS), 2011).
Out of some 360,000 compounds screened, about 11,000 (3.1%) were called active. For the sample, actives were picked, then their nearest neighbours and some compounds at random. Values without a mark were called inactive. Cut-off read from the data, not from the text of the source: active = activity change below about -30%; inactive = the rest.

What follows are compounds tested against D(1A) dopamine receptor (Homo sapiens) (UniProt P21728) (assay: Antagonist of Human D 1 Dopamine Receptor: qHTS). Settings: HEK293 TREx D1 cells, calcium flux, dopamine EC80; at 10 µM; stronger effect = lower value.
D(1A) dopamine receptor (Homo sapiens), sequence (P21728 whole entry, looked up): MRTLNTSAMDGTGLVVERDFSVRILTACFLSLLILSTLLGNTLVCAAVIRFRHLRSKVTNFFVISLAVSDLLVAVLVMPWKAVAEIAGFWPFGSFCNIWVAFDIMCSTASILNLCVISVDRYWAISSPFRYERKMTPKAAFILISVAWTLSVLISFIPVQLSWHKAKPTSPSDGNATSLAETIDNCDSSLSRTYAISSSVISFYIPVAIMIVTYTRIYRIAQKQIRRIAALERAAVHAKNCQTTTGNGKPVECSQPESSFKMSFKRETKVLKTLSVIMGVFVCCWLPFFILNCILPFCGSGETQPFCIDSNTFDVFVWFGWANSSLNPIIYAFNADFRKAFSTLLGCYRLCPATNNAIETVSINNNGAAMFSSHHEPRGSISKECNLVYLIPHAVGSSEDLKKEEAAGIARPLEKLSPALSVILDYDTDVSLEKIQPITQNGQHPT
Procedure, shortened: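 Cells carrying a force-coupled, tetracycline-inducible human D1 receptor report calcium flux. Each well gets a 10 s baseline, compound with 180 s monitoring, then an EC80 dopamine stimulus with a second 180 s kinetic read.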
% is set by controls: 0 for no effect and ±100 for the full control effect.

Row | Structure (SMILES) | activity change, negative = inhibition
1 | Nc1nc(NC(=O)/C=C/c2ccc(F)cc2)nn1-c1ccccc1 | 8.35%
2 | CC1Sc2ccc(S(=O)(=O)CCC(=O)NCc3ccccc3Cl)cc2NC1=O (configuration not stated) | -9.63%
3 | CCOc1ccc(C2C(=O)N(C3CCCCC3)CC(=O)N2CCC2=CCCCC2)cc1OC (configuration not stated) | 39.1%
4 | COc1ccccc1N1CCN(C2C(=O)c3ccccc3N2C(C)=O)CC1 (configuration not stated) | -1.14%
5 | Cc1ccc(NC(=O)c2nc(S(=O)(=O)Cc3cccc(C)c3)ncc2Cl)cc1 | -29.3%
6 | N#CCC(=O)N/N=C/c1cn(Cc2ccc3ccccc3c2)c2ccccc12 | 16.1%
7 | CC(=O)N1C(=O)/C(=C2\SC(=S)N(NC(=O)c3ccc(O)cc3)C2=O)c2ccccc21 | 2.62%
8 | CN(C)c1ccc(-n2cccc2/C=N/n2cnnc2)cc1 | 10%
9 | COc1ccc(OCCNC(=O)c2cc(C3CC3)nc3c2cnn3C(C)C)cc1 | -8.1%
10 | Cc1oc(C)c2c(=O)cc(-c3ccc4c(c3)OCO4)cc(OC(=O)c3ccc(Cl)cc3)c12 | -1.78%
11 | COc1ccc(Nc2ncc3c(n2)CCN(C(=O)OC(C)(C)C)C3)cc1 | -16.1%
12 | O=C(NCc1ccncc1)c1cccc(NS(=O)(=O)c2ccc(F)c(F)c2)c1 | -6.23%
13 | COc1ccc(S(=O)(=O)Nc2cc3c(C(=O)OC(C)C)c(C)oc3c3ccccc23)cc1 | -3.34%
14 | COc1cccc(NC(=O)CN(C)C(C)C(=O)Nc2ccc(C#N)cc2)c1 (configuration not stated) | -40.7% (active)
15 | O=C(c1ccc(Br)o1)N1CCN(CCOc2ccccc2)CC1 | 3.56%
16 | Cc1cccc(OCC(=O)NC2CC(C)(C)NC(C)(C)C2)c1 | 0.221%
17 | CCCCN1C(=O)C(C)=C(C)C1OCCc1ccc(OC)c(OC)c1 (configuration not stated) | 2.6%
18 | CC(=O)NNC1=Nc2ccccc2N(C)C(C)C1 (configuration not stated) | 3.33%
19 | Cc1ccccc1NC(=O)Cn1cc(C(=O)c2cccs2)c2ccccc21 | -14.9%
20 | COc1ccccc1CNC(=O)COC(=O)c1sc(C)nc1C | -37.9% (active)
21 | N#C/C(=C\c1cccnc1)C(=O)Nc1ccc(SC(F)F)cc1 | -35.7% (active)
22 | Cc1ccccc1NC(=O)Cn1c(=O)n(CC2CCC(C(=O)NCCc3ccccc3)CC2)c(=O)c2ccccc21 (configuration not stated) | -13.6%

Row | Structure (SMILES) | activity change, negative = inhibition
23 | O=C(Nc1cccc(O)c1)c1ccc(C(=O)c2ccccc2)o1 | -9.29%
24 | Cc1ccsc1C1C(C#N)=C(N)OC2=C1C(=O)CC(C)C2 (configuration not stated) | -22.6%
25 | O=C(Nc1ccc(F)cc1)C1CCN(C(=O)c2ccc([N+](=O)[O-])cc2)CC1 | -37.8% (active)
26 | CN1CCN(c2ccc(S(=O)(=O)Nc3ccccc3)cc2[N+](=O)[O-])CC1 | -46.5% (active)
27 | Cc1cc(C)c(NC(=O)Cn2c(SCC(=O)NCc3ccccc3)nc3ccccc32)c(C)c1 | 2.9%
28 | CCN(c1ccccc1)S(=O)(=O)c1cccc(C(=O)NCc2ccccc2CN2CCOCC2)c1 | -31.4% (active)
29 | O=C1/C(=C/c2ccc(F)cc2)SC(=S)N1NS(=O)(=O)c1ccccc1 | -4.82%
30 | COc1ccc(Cn2c(C(=O)O)c(CNCCc3cccs3)c3ccc(OC)cc32)cc1 | 9.72%
31 | O=C(CCS(=O)(=O)c1ccc2c(c1)NC(=O)CO2)Nc1cccc(C(F)(F)F)c1 | 1.28%
32 | Cc1cccc(CS(=O)(=O)c2ncc(Cl)c(C(=O)Nc3ccc(F)cc3)n2)c1 | -44.7% (active)
33 | O=C(Nc1cccc(-c2cccc(Cl)c2)c1)C1CCN(C2CCC2)CC1 | -10%
34 | COC(=O)c1ccc(/C=N/OCC(=O)Nc2cc(F)ccc2F)cc1 | -33% (active)
35 | CCOc1ccc(S(=O)(=O)N2CCCCCC2)c2ccccc12 | 1.18%
36 | Clc1cc(-c2ccc(/C=N/n3cnnc3)o2)ccc1Br | -8.28%
37 | O=C(COc1ccc(Cl)cc1)Nc1ccc(-c2nc3cc(Cl)ccc3o2)c(O)c1 | 3.9%
38 | COc1ccccc1C(=O)Nc1ccnn1C1CCN(Cc2cnn(C)c2)CC1 | 1.08%
39 | CCCCN(C)CCCNC(=O)CN1N=C(c2ccc(OC)cc2)CCC1=O | 3.24%
40 | Cc1cc(C(=O)Nc2ccc(C)c(S(=O)(=O)N3CCOCC3)c2)c2ccccc2n1 | 11.4%
41 | CC(Sc1nn(-c2ccc(Cl)cc2)c(=S)s1)C(=O)NCC1CCCO1 (configuration not stated) | -0.972%
42 | Cn1cc(CNC(=O)c2ccc(OC3CCN(Cc4ccccn4)CC3)cc2)cn1 | -41.2% (active)
43 | COCCCNC(=S)NC(=O)c1ccc([N+](=O)[O-])cc1 | 5.38%
44 | COC(=O)[C@H](CC(C)C)NC(=O)N1CCCCC1C (some centres not stated) | -78.1% (active)

Row | Structure (SMILES) | activity change, negative = inhibition
45 | O=C(COc1ccccc1F)OCc1cc(=O)n2nc(C3CCCCC3)sc2n1 | 11%
46 | COc1ccc(-n2nnc(-c3nsc(NC(=O)c4ccc(C)c(C)c4)n3)c2C)cc1Cl | 2.45%
47 | Cc1ccc(CCNC(=O)c2ccc(CNS(=O)(=O)c3ccc(C)cc3)cc2)cc1 | -6.27%
48 | Fc1ccccc1C(c1nnnn1Cc1ccc2c(c1)OCO2)N1CCN(Cc2ccccc2)CC1 (configuration not stated) | 19.9%
49 | COc1cc(C(=O)NCCS(=O)(=O)N2CCN(c3ccccc3)CC2)cc(OC)c1OC | -13.9%
50 | COc1ccc(-c2nc(SCC(=O)N3CCCCC3C)n[nH]2)cc1 (configuration not stated) | 9.65%
51 | Cc1ccc(CNC(=O)CCc2c(C)nn(-c3ccc(N4CCCC4)nn3)c2C)cc1 | -0.419%
52 | Cc1c(C(=O)Nc2cccc(-c3nnc4n3CCCCC4)c2)oc2ccccc12 | -14.2%
53 | CCOc1cc(C)c(Cl)cc1S(=O)(=O)n1nnc2ccccc21 | -41.9% (active)
54 | O=[N+]([O-])c1ccccc1NCc1ccc(Cl)cc1 | -2.99%
55 | c1ccc2c(c1)OCC(CNc1ncnc3nc[nH]c13)O2 (configuration not stated) | -86.7% (active)
56 | COc1cc(NC(=O)c2cc3ccc4cccnc4c3[nH]2)cc(OC)c1OC | -1.04%
57 | O=C(Nc1ccccc1)c1nnsc1S(=O)(=O)c1ccc(Cl)cc1 | -31.4% (active)
58 | Clc1ccc(-c2cc(COc3ccccc3)no2)cc1Cl | 1.76%
59 | CCOc1ccc(-c2noc(CCC(=O)NC3CCCC3)n2)cc1OC | 5.22%
60 | COc1ccc(N(CC(=O)NCCc2ccc(Cl)cc2)S(=O)(=O)c2c(C)nn(C)c2C)cc1 | -19.7%
61 | Cc1ccccc1OCc1ccc(-c2nc(C#N)c(N3CCCCC3)o2)o1 | 2.09%
62 | CCn1cc(/C=C(\NC(=O)c2cc(OC)c(OC)c(OC)c2)C(=O)N2CCN(C)CC2)c2ccccc21 | 3.95%
63 | CC(C)c1ccc(NS(=O)(=O)c2ccc3[nH]cc(C(=O)NC4CCCC4)c(=O)c3c2)cc1 | 19.6%
64 | O=C(CCCCn1c(=O)c2ccccc2n(CC(=O)Nc2cccc(C(F)(F)F)c2)c1=O)NCc1ccc2c(c1)OCO2 | 3.4%
65 | COc1ccccc1Nc1cc(C(=O)NCCCN(C)C2CCCCC2)c2ccccc2n1 | -69.1% (active)
66 | CN(C)CCCn1c(SCCN2C(=O)c3ccccc3C2=O)nc2ccccc2c1=O | -51.8% (active)

Row | Structure (SMILES) | activity change, negative = inhibition
67 | O=C(CSc1nccn1C1CCCC1)Nc1cc(C(F)(F)F)ccc1Cl | -16%
68 | CCN(CC(=O)Nc1ccc(S(=O)(=O)N2CCCC2)cc1)CC(=O)Nc1cccc(OC)c1 | -18.1%
69 | CC(=O)Nc1c(C)nn(-c2ccccc2)c1N1CCC(C(=O)Nc2cc(Cl)ccc2C)CC1 | -18.9%
70 | CCOC(=O)c1cc2c(=O)n3ccccc3nc2n(CC2CCCO2)c1=NC(=O)c1ccccc1F (configuration not stated) | 7.85%
71 | Cc1ccc(Cl)cc1NC(=S)N(CCN(C)C)Cc1cccs1 | -0.901%
72 | O=C(CCCN=C1NS(=O)(=O)c2ccccc21)OCC(=O)c1ccc(F)c(F)c1 | -64.4% (active)
73 | N/C(=N\S(=O)(=O)c1ccc(Cl)cc1)N1CCOCC1 | -7.63%
74 | CCC(=O)N(Cc1ccccc1)c1ccccn1 | -9.42%
75 | O=C(CC(c1cccs1)N1Cc2ccccc2C1=O)Nc1ccc(F)c(F)c1 (configuration not stated) | -0.399%
76 | O=C(NC1CCN(Cc2ccccc2)CC1)c1cc(Br)c(Br)[nH]1 | -71.3% (active)
77 | CC(=O)c1cccc(NC(=O)c2nc(-c3ccccc3)n(-c3cccc(C)c3)n2)c1 | -15.7%
78 | O=C(CSc1nnc(SCc2ccc(F)cc2)s1)Nc1ccc(C(=O)O)cc1 | 6.86%
79 | CCOCCCNC(=O)c1ccc2nc(CCc3ccccc3)oc2c1 | -1.1%
80 | COc1ccccc1-c1noc(-c2ccc(NCc3ccccc3)c([N+](=O)[O-])c2)n1 | 4.22%
81 | CCc1ccccc1NC(=O)Cc1ccc(NC(=O)N2CCCCc3ccccc32)cc1 | -2.99%
82 | CCC(=O)N1CCc2cc(Br)cc(S(=O)(=O)Nc3ccc(C)cc3C)c21 | 2.58%
83 | O=C(CNC1CCCCC1)NCC1(c2ccccc2)CCCC1 | 4.83%
84 | Cc1oc2ccc(O)c(CN3CCCCC3)c2c1C(=O)Nc1cccc(C(F)(F)F)c1 | 11.6%
85 | Cc1cccc(NC(=O)Cn2c(=O)n(Cc3ccccc3)c(=O)c3c(C)c(C)sc32)c1 | -0.708%
86 | CCn1cc(C(=O)NCc2ccccc2)c(=O)c2cc(S(=O)(=O)N3CCCCC3)ccc21 | 1.17%
87 | O=C(Nc1cc(C(F)(F)F)ccc1Cl)c1ccc2c(c1)CCN2S(=O)(=O)c1ccccc1 | 3.06%
